G9a inh-1: qHTS Assay for Inhibitors of Histone Lysine Methyltransferase G9a | Histone-lysine N-methyltransferase EHMT2 (Homo sapiens), Q96KQ7 | G9a H3K9 monomethylation, AlphaScreen, 2 h | Potency, µM (top dose mostly 102 µM), for inactives: top-dose activity, negative = inhibition, hits mostly inhibitors | 8.8% of 350,000 active; note: potency is the fitted concentration of half-maximal effect; % is set by controls: 0 for no effect and ±100 for the full control effect; nearly all actives have a fitted effect of over 75% in size
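Quantitative HTS format: methyltransferase activity on a biotin-tagged H3K9 peptide is measured by AlphaScreen, using a rabbit anti-monomethyl-H3K9 antibody with streptavidin donor and anti-IgG acceptor beads. Final levels are 20 nM enzyme, 500 nM peptide, 20 uM SAM; 2 h RT.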
HP1b chromo inh: HTS for Inhibitors of HP1-beta Chromodomain Interactions with Methylated Histone Tails. AlphaScreen HP1-beta / biotin-H3K9me3 peptide binding. Potency, µM (doses to about 114 µM), for inactives: at the highest dose activity change, negative = inhibition, usual class: inhibitors. 0.56% of 390,000 active. AID 540317, 2011; note: potency is the fitted concentration of half-maximal effect; nearly all actives have a fitted effect of over 70% in size
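HP1-beta protein (50 nM final) preincubated 30 min at room temperature with biotinylated H3(1-18)K9me3 peptide (50 nM) in PBS pH 7.4, 0.01% Tween-20, then compound added for 30 min. AlphaScreen streptavidin donor/nickel chelate acceptor beads (10 ug/mL final), 30 min dark, luminescence read.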
BAZ2B inh: qHTS Assay for Inhibitors of BAZ2B | Potency, µM (highest dose often 114 µM), for the others: top-dose activity change, negative = inhibition, usual class: inhibitors | 4.4% of 360,000 active | AlphaScreen BAZ2B-H3K14Ac peptide displacement | AID 504333, 2011; note: potency is the fitted concentration of half-maximal effect; % is set by controls: 0 for no effect and ±100 for the full control effect; nearly all actives have a fitted effect of over 60% in size
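BAZ2B (50 nM) with biotin-H3(5-23)K14Ac peptide (50 nM) in PBS pH 7.4, 0.01% Tween-20, preformed 30 min, then compound 30 min at room temperature; top concentration 110uM. AlphaScreen streptavidin donor/nickel chelate acceptor beads (10 ug/mL final), 20 min dark, signal read.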
Sfp inh: qHTS Assay for Inhibitors of Bacillus subtilis Sfp phosphopantetheinyl transferase (PPTase). Potency, µM, for the others: largest response in the series, negative = inhibition, most hits filed as inhibitors. AID 1490, 2009. 3.5% of 310,000 active. 4'-phosphopantetheinyl transferase ffp (Bacillus subtilis), Q9F4F7. Biochemical Sfp PPTase activity, qHTS;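 note: the enzyme is Sfp with the accession as filed and its product quenches rhodamine fluorescence; potency is the fitted concentration of half-maximal effect; 0% = enzyme reaction without inhibitor and -100% = no enzyme wells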
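Fluorescence-quenching assay: 15 nM Sfp-PPTase preincubated 15 min at room temperature with compound, then 5 uM rhodamine-CoA and 12.5 uM BHQ-2-labelled YbbR peptide added. Fluorescence (ex 525/em 598 nm) read at start and after 30 min; difference gives rate.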
L3MBTL1 inh-1: qHTS Assay for the Inhibitors of L3MBTL1 | Lethal(3)malignant brain tumor-like protein 1 (Homo sapiens), Q9Y468 | Potency, µM (doses to about 57.1 µM), without a hit: at the top dose activity, negative = inhibition, most hits filed as inhibitors | 0.66% of 230,000 active | AlphaScreen L3MBTL1–H3K9me1 peptide binding | AID 485360, 2010; note: potency is the fitted concentration of half-maximal effect; % is set by controls: 0 for no effect and ±100 for the full control effect; nearly all actives have a fitted effect of over 60% in size
Target sequence (Q9Y468 whole entry, looked up): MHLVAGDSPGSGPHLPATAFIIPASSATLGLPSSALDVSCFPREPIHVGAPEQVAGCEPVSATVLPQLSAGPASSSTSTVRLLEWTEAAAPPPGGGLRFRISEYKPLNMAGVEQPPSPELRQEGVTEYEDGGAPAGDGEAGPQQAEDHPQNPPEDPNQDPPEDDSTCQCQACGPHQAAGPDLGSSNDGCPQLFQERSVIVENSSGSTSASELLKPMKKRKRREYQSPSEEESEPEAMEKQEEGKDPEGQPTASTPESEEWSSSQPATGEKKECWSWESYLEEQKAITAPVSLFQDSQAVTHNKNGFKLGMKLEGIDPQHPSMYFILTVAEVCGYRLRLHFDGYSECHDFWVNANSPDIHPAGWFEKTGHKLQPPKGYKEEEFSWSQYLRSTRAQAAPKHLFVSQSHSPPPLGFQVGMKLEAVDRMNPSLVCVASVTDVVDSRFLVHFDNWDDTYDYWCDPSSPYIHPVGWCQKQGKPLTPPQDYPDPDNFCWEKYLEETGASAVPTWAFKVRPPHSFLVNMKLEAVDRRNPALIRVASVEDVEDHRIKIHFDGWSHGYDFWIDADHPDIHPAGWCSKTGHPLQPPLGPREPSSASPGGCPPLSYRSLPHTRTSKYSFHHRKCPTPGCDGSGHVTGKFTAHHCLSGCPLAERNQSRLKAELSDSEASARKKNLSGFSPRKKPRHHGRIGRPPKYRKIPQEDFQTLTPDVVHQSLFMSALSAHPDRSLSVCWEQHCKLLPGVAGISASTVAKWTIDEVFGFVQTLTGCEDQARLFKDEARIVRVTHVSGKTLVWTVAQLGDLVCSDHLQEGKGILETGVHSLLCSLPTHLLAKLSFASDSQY
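Read-out is AlphaScreen signal from streptavidin donor and nickel chelate acceptor beads (10 ug/mL final each) bridging L3MBTL1 (50 nM) and biotinylated K9-monomethylated H3(1-15) peptide (75 nM), after 30 min compound exposure at room temperature.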
JMJD2A Tudor inh: qHTS Assay for Inhibitors of JMJD2A-Tudor Domain; AlphaScreen JMJD2A-Tudor / H3K4me3 peptide binding; 4.4% of 390,000 active; Potency, µM (series often up to 114 µM), for inactives: at the highest dose activity change, negative = inhibition, usual class: inhibitors; Lysine-specific demethylase 4A (Homo sapiens), O75164; note: potency is the fitted concentration of half-maximal effect; % is set by controls: 0 for no effect and ±100 for the full control effect; nearly all actives have a fitted effect of over 50% in size
Sfp PPTase conf: Confirmation qHTS Assay for Inhibitors of Bacillus subtilis Sfp phosphopantetheinyl transferase (PPTase) | shares compounds with Sfp inh | Sfp PPTase enzymatic assay, qHTS titration | Potency, µM (doses to about 114 µM), without a hit: at the top dose activity change, negative = inhibition, usual class: inhibitors | 79% of 380 active;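 note: potency is the fitted concentration of half-maximal effect; plate controls were uninhibited Sfp reaction for no effect and no enzyme control for full effect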
Sfp gel assay: Gel-Based Assay for Inhibitors of Bacillus subtilis Sfp phosphopantetheinyl transferase (PPTase). shares compounds with Sfp inh. purified Sfp, gel-based phosphopantetheinylation read-out. Potency, µM, most hits filed as inhibitors. 20% of 210 active. AID 2707, 2010;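 active = potency below 100 µM; inconclusive = dose-dependent response but potency above 100 µM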;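 note: band intensities scaled against SCH202676 control wells before curve fitting; potency is an IC50 for inhibitors of Sfp transfer activity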
L3MBTL1 inh-2: qHTS Assay for the Inhibitors of L3MBTL1: Hit Validation; shares compounds with L3MBTL1 inh-1; L3MBTL1 methyl-lysine binding inhibition, biochemical qHTS; Potency, µM, hits mostly inhibitors; 91% of 500 active; AID 540279, 2011; note: potency is the fitted concentration of half-maximal effect; nearly all actives have a fitted effect of over 70% in size
AlphaScreen ctr2: qHTS Assay for the Inhibitors of L3MBTL1: Hit Validationin AlphaScreen Counterscreen; shares compounds with L3MBTL1 inh-1; AID 602224, 2012; 500 tested, under 10 active; Potency, µM (highest dose often 57.1 µM), for the others: top-dose activity change, negative = inhibition, hits mostly inhibitors; AlphaScreen counterscreen, signal inhibition; note: potency is the fitted concentration of half-maximal effect; 0% is about no effect
ME-1 growth: qHTS Assay for Compounds Blocking the Interaction Between CBF-beta and RUNX1 for the Treatment of Acute Myeloid Leukemia: ME-1 cellular proliferation. 20% of 140 active. AID 504370, 2011. ME-1 cell proliferation, ATP luminescence, 48 h. Potency, µM (series often up to 56.1 µM), for the others: top-dose activity change, negative = inhibition, usual class: inhibitors. shares compounds with BAZ2B inh
G9a inh-2: qHTS Assay for Inhibitors of Histone Lysine Methyltransferase G9a: Hit Confirmation | 89% of 370 active | AID 588344, 2011 | shares compounds with JMJD2A Tudor inh | Potency, µM, hits mostly inhibitors | G9a H3K9 monomethylation, AlphaScreen, 2 h; note: potency is the fitted concentration of half-maximal effect; nearly all actives have a fitted effect of over 65% in size
Active calls of the source: *; i = inactive; ? = inconclusive; . = no result shown; ! = not active in a repeat; [ ] = remark or other dose. Rows were chosen to be rich in hits. Some 12% of all compounds tested hit in one or more screens of this group. Unless noted, calls come from the whole dose curve; as a rule, active = well fitted curve in the direction sought with a large enough effect; inconclusive = small, poorly fitted or top-dose-only effect, or another doubt; inactive = no such curve, though single readings can be large; an effect the other way counts as inactive or inconclusive.

SMILES	G9a inh-1	HP1b chromo inh	BAZ2B inh	Sfp inh	L3MBTL1 inh-1	JMJD2A Tudor inh	L3MBTL1 inh-2	AlphaScreen ctr2	others
S=C=S	3%[59 µM]	.	.	24%	.	.	.	.
COc1cc2c(cc1O)[C@H]1Cc3ccc(OC)c(O)c3CN1CC2	2%[21.5 µM]	.	.	9%	.	.	.	.
O=C(/C=C/c1ccc(Cl)cc1)N[C@@]12CCC(=O)[C@@H]3Oc4c(O)ccc5c4[C@@]31CCN(CC1CC1)C2C5	16%[59 µM]	.	.	16%	.	.	.	.
COc1ccc(CN2C(=O)NC(=O)/C(=C\c3ccco3)C2=O)cc1	28µM*	?	28µM*	71µM*	7.9µM*	45µM*	2.7*	-23%
O=c1[nH]c(=O)n(Cc2ccccc2)c(O)c1C=NCCCO	-31%[59 µM]	29%	6%	10%	-6%	21%	.	.
CN1CCc2cc3c(cc2[C@@H]1[C@@H]1OC(=O)c2c1ccc1c2OCO1)OCO3	23%[21.5 µM]	.	.	3%	.	.	.	.
Cc1cc(/C=C2\C(=O)NC(=O)N(c3cccc(F)c3)C2=O)c(C)n1-c1cc(C(=O)O)cc(C(=O)O)c1	.	-14%	45µM*	-21%	7.9µM*	79µM*	1.5*	-10%
CC(=NCc1ccco1)c1c(O)n(-c2ccccc2C)c(=O)[nH]c1=O	.	14%	-5%	6%	4%	-13%	.	.
O=C1N=NC2=C1c1c3ccccc3c(O)n1CC2	17%	?	-4%	15%	-3%	-15%	.	.
O=C1NC(=O)N(Cc2ccccc2)C(=O)C1Cc1ccccc1 (configuration not stated)	.	33%	.	.	.	-16%	.	.
CC(C)C[C@H]1C(=O)N2CCCC2[C@]2(O)O[C@](NC(=O)[C@@H]3C=C4c5cccc6[nH]cc(c56)CC4N(C)C3)(C(C)C)C(=O)N12 (some centres not stated)	40µM*	-1%	?	-18%	?	?	.	.	ME-1 growth=?
CC(C)N1C(=O)/C(=C/C=C/c2ccco2)C(=O)N(Cc2ccco2)C1=O	.	28µM*	35µM*	-81%	32µM*	14µM*	4.7*	-25%
O=C1NC(=O)N(c2cccc(Cl)c2)C(=O)/C1=C\c1ccc(Sc2nc3ccccc3[nH]2)o1	3.2µM*	?	35µM*	40µM*	32µM*	35µM*	27*	-8%
CC(C)(O)C1O[C@H]2CC[C@@]3(C)[C@@](O)(CC[C@H]4Cc5c([nH]c6ccccc56)[C@@]43C)C2=CC1=O (some centres not stated)	-36%[59 µM]	.	.	-2%	.	.	.	.
O=C/C=C/c1ccccc1	22%[59 µM]	28%	.	8%	-2%	-17%	.	.
C=CCN(CC(=O)c1sc(C(=O)OCC)nc1C)c1cccc(Br)c1	.	-2%	.	.	.	?	.	.
O=C(O)CCCCC1SCC2NC(=O)NC21 (configuration not stated)	7.9µM*!	?	0.79µM*	14%	?	11µM*	.	.	ME-1 growth=-13%
O=C1NC(=O)N(Cc2ccco2)C(=O)/C1=C/c1ccc(-c2cccc([N+](=O)[O-])c2)o1	3.2µM*	?	35µM*	20µM*	28µM*	14µM*	3.4*	-21%
CCOP(=S)(OCC)OCCSCC	.	.	.	-10%	.	.	.	.
O=C(c1ccc2nc(-c3ccco3)c(-c3ccco3)nc2c1)N1CCC2(CC1)OCCO2	?	-10%	56µM*	8.9µM*	28µM*	89µM*	?	-26%
CN1CCC2(CC1)NC(=O)C1=C(CN(C)CC1)N2	8%[59 µM]	19%	19%	2%	28µM*	-3%	?	0%
Cc1c(OCC(F)(F)F)ccnc1CS(=O)c1nc2ccccc2[nH]1 (configuration not stated)	6.7µM*!	23%	35µM*	13µM*!	-17%	?	.	.	Sfp PPTase conf=30µM*;Sfp gel assay=i;G9a inh-2=0.5*
Cc1cccc(OCCn2cccc2/C=C2/C(=O)NC(=O)N(Cc3ccco3)C2=O)c1	.	20%	45µM*	56µM*	20µM*	-29%	?	?

Screening data: PubChem, National Center for Advancing Translational Sciences (NCATS)
